This is one part of a sample in which the strongest signals are shown more often than they occur.
Key:
Experiment in all cases: glycan array binding signal (z-score within array); higher = stronger binding
Neu5Ac(a2-8)Neu5Ac = details: glycan notation: IUPAC condensed, linker removed
In short: (§1)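 The Consortium for Functional Glycomics database supplied 3228 glycan arrays, of which those lacking an available protein sequence were dropped. The binding signal, a within-array Z-score, was averaged across arrays of the same protein sequence and across linkers. Negative scores can be read as non-binding.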

[1] = system: Neu5Ac9Ac(a2-3)Gal(b1-3)GlcNAc; details: glycan notation: IUPAC condensed, linker removed
In short: as §1

[2] = system: Neu5Ac9Ac(a2-3)Gal(b1-4)GlcNAc; details: glycan notation: IUPAC condensed, linker removed; mutation: R125K
In short: as §1

[3] = system: Neu5Gc(a2-3)Gal(b1-3)[Fuc(a1-4)]GlcNAc; details: glycan notation: IUPAC condensed, linker removed; mutation: R125K
In short: as §1

[4] = system: Neu5Gc(a2-3)Gal(b1-4)GlcNAc(b1-3)Gal(b1-4)GlcNAc(b1-2)Man(a1-3)[Neu5Gc(a2-3)Gal(b1-4)GlcNAc(b1-3)Gal(b1-4)GlcNAc(b1-2)Man(a1-6)]Man(b1-4)GlcNAc(b1-4)GlcNAc; details: glycan notation: IUPAC condensed, linker removed
In short: as §1

[5] = system: Neu5Gc(a2-3)Gal(b1-4)GlcNAc; details: glycan notation: IUPAC condensed, linker removed
In short: as §1

Neu5Gc(a2-3)Gal(b1-4)Glc = details: glycan notation: IUPAC condensed, linker removed
In short: as §1

[6] = system: Neu5Gc(a2-8)Neu5Gc(a2-3)Gal(b1-4)GlcNAc; details: glycan notation: IUPAC condensed, linker removed; mutation: R125K
In short: as §1

[7] = system: Neu5Ac(a2-8)Neu5Ac(a2-8)Neu5Ac(a2-8)Neu5Ac(a2-3)[GalNAc(b1-4)]Gal(b1-4)Glc; details: glycan notation: IUPAC condensed, linker removed
In short: as §1

Neu5Gc(a2-6)GalNAc = details: glycan notation: IUPAC condensed, linker removed
In short: as §1

[8] = system: Neu5Gc(b2-6)Gal(b1-4)GlcNAc; details: glycan notation: IUPAC condensed, linker removed
In short: as §1

[9] = system: Neu5Ac9Ac(a2-6)Gal(b1-4)GlcNAc; details: glycan notation: IUPAC condensed, linker removed
In short: as §1

Neu5Ac(b2-6)GalNAc = details: glycan notation: IUPAC condensed, linker removed
In short: as §1

[10] = system: Neu5Ac(a2-8)Neu5Ac(a2-8)Neu5Ac; details: glycan notation: IUPAC condensed, linker removed; mutation: D138V, E140I
In short: as §1

[11] = system: Neu5Gc(a2-3)Gal(b1-4)[Fuc(a1-3)]GlcNAc; details: glycan notation: IUPAC condensed, linker removed
In short: as §1

CHI3L1 (Homo sapiens), P36222, sequence (P36222 whole entry): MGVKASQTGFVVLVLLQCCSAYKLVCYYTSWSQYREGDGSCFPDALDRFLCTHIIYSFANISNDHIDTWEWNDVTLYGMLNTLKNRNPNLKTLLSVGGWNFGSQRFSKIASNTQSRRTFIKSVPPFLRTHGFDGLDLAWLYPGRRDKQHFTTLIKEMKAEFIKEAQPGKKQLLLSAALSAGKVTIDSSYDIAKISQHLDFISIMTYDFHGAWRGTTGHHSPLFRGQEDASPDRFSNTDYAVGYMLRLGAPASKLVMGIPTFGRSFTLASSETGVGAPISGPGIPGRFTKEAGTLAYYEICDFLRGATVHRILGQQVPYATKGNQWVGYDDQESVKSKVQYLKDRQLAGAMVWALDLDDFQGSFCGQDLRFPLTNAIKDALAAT
6RG (Lolium perenne), sequence (chain, as listed by the source): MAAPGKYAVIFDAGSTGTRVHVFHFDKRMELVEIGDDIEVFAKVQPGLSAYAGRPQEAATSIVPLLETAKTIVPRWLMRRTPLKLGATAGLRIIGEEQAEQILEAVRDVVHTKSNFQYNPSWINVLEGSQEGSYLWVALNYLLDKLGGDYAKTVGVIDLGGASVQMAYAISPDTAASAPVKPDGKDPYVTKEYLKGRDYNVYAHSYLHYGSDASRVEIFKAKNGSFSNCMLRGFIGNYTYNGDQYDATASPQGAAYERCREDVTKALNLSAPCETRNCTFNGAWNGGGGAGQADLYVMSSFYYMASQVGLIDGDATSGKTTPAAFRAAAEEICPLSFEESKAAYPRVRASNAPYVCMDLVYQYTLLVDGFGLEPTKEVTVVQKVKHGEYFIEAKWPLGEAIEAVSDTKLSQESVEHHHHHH
C3b (Homo sapiens), P01024, sequence (P01024 23-667): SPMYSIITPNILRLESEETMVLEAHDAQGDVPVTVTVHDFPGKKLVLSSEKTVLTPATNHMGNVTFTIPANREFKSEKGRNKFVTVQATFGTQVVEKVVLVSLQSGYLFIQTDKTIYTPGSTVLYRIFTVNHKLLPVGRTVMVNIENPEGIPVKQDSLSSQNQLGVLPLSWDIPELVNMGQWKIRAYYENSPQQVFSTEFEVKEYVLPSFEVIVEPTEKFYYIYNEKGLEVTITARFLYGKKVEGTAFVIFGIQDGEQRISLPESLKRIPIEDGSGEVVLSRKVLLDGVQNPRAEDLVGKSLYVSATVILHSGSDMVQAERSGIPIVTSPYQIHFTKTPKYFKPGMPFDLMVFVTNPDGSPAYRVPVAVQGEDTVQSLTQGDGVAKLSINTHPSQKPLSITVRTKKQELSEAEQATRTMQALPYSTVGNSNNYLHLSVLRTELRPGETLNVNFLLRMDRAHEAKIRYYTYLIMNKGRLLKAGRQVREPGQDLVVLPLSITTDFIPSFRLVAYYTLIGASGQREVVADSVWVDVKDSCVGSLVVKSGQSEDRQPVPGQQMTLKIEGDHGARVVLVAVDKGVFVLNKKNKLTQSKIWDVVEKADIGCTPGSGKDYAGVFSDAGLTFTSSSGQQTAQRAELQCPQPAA
SRLC (Mus musculus), Q8VIF6, sequence (Q8VIF6 other isoform, or with tags, fused parts or gaps): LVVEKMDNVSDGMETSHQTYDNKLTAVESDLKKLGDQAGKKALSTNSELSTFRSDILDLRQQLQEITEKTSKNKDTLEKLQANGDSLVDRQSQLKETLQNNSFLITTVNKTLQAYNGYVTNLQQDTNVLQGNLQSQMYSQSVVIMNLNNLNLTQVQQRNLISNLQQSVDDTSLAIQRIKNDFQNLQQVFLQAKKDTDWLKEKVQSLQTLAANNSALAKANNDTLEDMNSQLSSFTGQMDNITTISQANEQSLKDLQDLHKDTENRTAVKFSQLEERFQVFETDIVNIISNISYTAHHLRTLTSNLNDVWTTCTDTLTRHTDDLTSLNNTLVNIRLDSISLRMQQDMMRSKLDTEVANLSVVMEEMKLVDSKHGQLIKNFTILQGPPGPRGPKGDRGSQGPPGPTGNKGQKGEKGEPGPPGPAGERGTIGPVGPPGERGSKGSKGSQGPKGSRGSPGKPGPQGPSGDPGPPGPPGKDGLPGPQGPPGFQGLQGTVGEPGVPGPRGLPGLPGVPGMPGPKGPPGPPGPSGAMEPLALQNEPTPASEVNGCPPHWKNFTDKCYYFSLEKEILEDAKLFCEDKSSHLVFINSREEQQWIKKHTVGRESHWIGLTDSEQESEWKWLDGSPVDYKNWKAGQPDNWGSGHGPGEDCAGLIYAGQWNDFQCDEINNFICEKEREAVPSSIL
CHT (Homo sapiens), sequence (chain, as listed by the source): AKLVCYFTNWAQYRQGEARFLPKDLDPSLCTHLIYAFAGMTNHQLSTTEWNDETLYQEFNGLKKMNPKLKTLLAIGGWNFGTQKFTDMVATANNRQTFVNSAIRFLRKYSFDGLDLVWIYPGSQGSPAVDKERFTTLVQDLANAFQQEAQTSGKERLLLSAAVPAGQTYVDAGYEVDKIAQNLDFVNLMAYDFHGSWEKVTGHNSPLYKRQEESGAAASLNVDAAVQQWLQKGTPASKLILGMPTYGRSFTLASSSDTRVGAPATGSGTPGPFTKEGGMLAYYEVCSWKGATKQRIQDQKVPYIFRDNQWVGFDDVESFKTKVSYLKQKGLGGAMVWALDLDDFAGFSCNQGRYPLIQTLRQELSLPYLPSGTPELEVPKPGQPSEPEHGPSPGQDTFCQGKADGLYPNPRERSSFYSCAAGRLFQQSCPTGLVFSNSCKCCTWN
Neurocan (Homo sapiens), O14594, sequence (O14594 other isoform, or with tags, fused parts or gaps): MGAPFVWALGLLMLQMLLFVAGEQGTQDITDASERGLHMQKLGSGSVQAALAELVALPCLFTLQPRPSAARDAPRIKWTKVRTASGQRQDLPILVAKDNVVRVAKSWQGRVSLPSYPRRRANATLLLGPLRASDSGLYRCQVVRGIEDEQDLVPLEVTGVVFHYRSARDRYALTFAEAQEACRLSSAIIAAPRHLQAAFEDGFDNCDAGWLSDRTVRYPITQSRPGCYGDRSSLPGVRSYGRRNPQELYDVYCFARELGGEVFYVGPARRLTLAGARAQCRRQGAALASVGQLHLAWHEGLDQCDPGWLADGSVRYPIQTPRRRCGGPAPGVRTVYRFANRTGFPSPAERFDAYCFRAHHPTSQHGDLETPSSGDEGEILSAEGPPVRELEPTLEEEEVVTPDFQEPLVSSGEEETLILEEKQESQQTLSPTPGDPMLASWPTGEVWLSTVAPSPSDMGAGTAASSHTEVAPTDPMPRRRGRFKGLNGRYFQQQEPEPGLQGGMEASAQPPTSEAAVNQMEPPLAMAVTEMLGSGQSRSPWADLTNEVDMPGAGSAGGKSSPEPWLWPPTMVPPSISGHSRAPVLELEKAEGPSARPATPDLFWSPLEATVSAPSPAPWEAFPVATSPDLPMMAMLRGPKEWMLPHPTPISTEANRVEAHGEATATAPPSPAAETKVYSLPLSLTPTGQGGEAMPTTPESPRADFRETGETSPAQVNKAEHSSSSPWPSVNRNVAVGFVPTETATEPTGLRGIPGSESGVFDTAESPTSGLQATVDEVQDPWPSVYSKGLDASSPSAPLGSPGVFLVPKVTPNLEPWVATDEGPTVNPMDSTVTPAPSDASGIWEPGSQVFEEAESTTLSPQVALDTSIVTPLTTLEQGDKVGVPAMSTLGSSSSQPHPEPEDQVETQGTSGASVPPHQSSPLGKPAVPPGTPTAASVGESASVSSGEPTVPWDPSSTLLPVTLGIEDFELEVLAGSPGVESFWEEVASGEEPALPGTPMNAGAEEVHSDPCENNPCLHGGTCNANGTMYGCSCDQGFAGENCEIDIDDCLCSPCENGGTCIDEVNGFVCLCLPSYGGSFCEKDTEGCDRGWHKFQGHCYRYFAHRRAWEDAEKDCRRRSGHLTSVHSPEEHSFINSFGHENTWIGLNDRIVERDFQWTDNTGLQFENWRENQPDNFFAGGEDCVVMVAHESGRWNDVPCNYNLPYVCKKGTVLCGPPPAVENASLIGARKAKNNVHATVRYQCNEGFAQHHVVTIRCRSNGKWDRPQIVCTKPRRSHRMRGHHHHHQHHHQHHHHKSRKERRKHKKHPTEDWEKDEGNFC
PILRb (Mus musculus), Q2YSF2, sequence (Q2YSF2 entry or part of it): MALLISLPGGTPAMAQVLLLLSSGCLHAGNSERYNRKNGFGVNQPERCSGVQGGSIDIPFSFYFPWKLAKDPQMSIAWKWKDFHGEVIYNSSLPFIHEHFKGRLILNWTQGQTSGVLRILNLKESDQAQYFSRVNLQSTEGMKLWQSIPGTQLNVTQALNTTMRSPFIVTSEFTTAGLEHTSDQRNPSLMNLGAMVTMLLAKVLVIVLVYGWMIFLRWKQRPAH
Aggrecan (Rattus norvegicus), NP_071526, sequence (chain, as listed by the source): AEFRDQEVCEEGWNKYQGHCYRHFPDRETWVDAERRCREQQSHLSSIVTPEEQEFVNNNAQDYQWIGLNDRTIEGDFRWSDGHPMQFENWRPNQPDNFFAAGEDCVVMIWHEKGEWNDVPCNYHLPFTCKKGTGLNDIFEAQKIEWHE
6RG (Lolium perenne), B9U140, sequence (B9U140 entry or part of it): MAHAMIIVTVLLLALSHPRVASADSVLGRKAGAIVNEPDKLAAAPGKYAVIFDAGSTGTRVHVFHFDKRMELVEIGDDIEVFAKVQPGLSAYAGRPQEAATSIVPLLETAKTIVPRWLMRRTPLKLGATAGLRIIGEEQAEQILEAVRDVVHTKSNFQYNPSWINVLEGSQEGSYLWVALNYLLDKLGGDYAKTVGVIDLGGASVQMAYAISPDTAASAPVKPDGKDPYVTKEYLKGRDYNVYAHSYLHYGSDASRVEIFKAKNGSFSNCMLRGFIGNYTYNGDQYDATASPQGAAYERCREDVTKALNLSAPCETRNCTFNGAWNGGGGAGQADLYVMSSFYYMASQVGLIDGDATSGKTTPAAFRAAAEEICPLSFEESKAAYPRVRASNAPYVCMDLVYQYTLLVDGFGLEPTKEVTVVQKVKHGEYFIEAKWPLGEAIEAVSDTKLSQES
Avaren (Actinomycete K97), sequence (chain, as listed by the source): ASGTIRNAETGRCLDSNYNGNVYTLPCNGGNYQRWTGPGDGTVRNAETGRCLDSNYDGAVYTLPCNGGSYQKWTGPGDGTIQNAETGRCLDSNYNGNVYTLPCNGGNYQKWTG

Substance: Siglec-8 (Homo sapiens), Q9NYZ4
- glycan array binding signal (z-score) (Neu5Ac(a2-8)Neu5Ac): 0.014
- glycan array binding signal (z-score) [1]: -0.078
- glycan array binding signal (z-score) [2]: -0.109
- glycan array binding signal (z-score) [3]: -0.465
- glycan array binding signal (z-score) [4]: 0.025
- glycan array binding signal (z-score) ([5]; mutation: R125K): -0.109
- glycan array binding signal (z-score) (Neu5Gc(a2-3)Gal(b1-4)Glc): -0.088
- glycan array binding signal (z-score) [6]: -0.526

Substance: C3b (Homo sapiens), P01024
- glycan array binding signal (z-score) [7]: -0.102
- glycan array binding signal (z-score) (Neu5Gc(a2-6)GalNAc): -0.982

Substance: SRLC (Mus musculus), Q8VIF6
- glycan array binding signal (z-score) (Neu5Gc(a2-3)Gal(b1-4)Glc): -0.188

Substance: PILRb (Mus musculus), Q2YSF2
- glycan array binding signal (z-score) [8]: -0.093

Substance: MpAFP RI GFP (Marinomonas primoryensis)
- glycan array binding signal (z-score) [1]: 0.228
- glycan array binding signal (z-score) [9]: -0.772

Substance: Neurocan (Homo sapiens), O14594
- glycan array binding signal (z-score) [5]: -0.18

Substance: Avaren (Actinomycete K97)
- glycan array binding signal (z-score) (Neu5Ac(b2-6)GalNAc): -0.14

Substance: CHT (Homo sapiens)
- glycan array binding signal (z-score) [10]: -0.166

Substance: Aggrecan (Rattus norvegicus), NP_071526
- glycan array binding signal (z-score) [11]: -0.152

Substance: CHI3L1 (Homo sapiens), P36222
- glycan array binding signal (z-score) (Neu5Ac(a2-8)Neu5Ac): -0.091
- glycan array binding signal (z-score) [1]: -0.07

Substance: 6RG (Lolium perenne)
- glycan array binding signal (z-score) (Neu5Ac(a2-8)Neu5Ac): -0.273
- glycan array binding signal (z-score) (Neu5Gc(a2-6)GalNAc): -0.128

Substance: 6RG (Lolium perenne), B9U140
- glycan array binding signal (z-score) [9]: 2.52

Reference: the supplement of paper PMC8728848
